Experimental data as given in PubChem BioAssay (NCATS).
Records with an inconclusive call do not appear. Active and inactive are the calls of the source. Calls come from the whole dose curve; as a rule, active = well fitted inhibition curve with a large enough effect; inconclusive = small, poorly fitted or top-dose-only effect; inactive = flat fitted curve, though single readings scatter.

Legend:
Test in all cases: qHTS profiling for inhibitors of Plasmodium falciparum proliferation (AID 504749); note: nearly all actives have a fitted effect of over 60% in size
Conditions in all cases: P. falciparum in erythrocytes, SYBR Green DNA, 72 h; series mostly up to 28.7 µM
[1] = system: AA1029
How it was run: (§1)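 P. falciparum-infected erythrocytes (0.3% parasitemia, 2.5% hematocrit) incubated with compound 72 h at 37 C, 5% CO2. Parasite DNA detected by SYBR Green after lysis, overnight at room temperature; normalised to 0.29 uM artemisinin and DMSO.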

[2] = system: AS120
How it was run: as §1

[3] = system: ATS189
How it was run: as §1

[4] = system: ATS95
How it was run: as §1

[5] = system: C2A
How it was run: as §1

[6] = system: CP185
How it was run: as §1

[7] = system: CP191
How it was run: as §1

[8] = system: CP192
How it was run: as §1

[9] = system: CP194
How it was run: as §1

[10] = system: CP201
How it was run: as §1

Measured: Potency
Potency is the fitted concentration of half-maximal effect.

CCC(C(=O)O)C1CCC(C)C(C(C)C(O)C(C)C(=O)C(CC)C2OC3(C=CC(O)[C@@]4(CC[C@](C)(C5CC[C@@](O)(CC)C(C)O5)O4)O3)C(C)CC2C)O1 (some centres not stated)
active: [1] 0.891 µM | [2] 0.631 µM | [3] 1.26 µM | [4] 1.12 µM | [5] 1.12 µM | [6] 1.26 µM | [7] 1 µM | [8] 0.849 µM | [9] 0.601 µM | [10] 0.953 µM

OCC(O)C(O)C(O)CO (configuration not stated)
inactive: all assays above

Nc1nc2c(c(=O)[nH]1)N(C=O)[C@H](CNc1ccc(C(=O)N[C@@H](CCC(=O)O)C(=O)O)cc1)CN2
inactive: all assays above

COc1ccc([C@@H]2CNC(=O)C2)cc1OC1CCCC1
not listed: [4]
inactive: all other assays above

CCCCCCCCCCCC(CC1OC(=O)C1CCCCCC)OC(=O)C(CC(C)C)NC=O (configuration not stated)
active: [1] 0.447 µM | [2] 0.316 µM | [4] 0.794 µM | [5] 0.562 µM | [6] 0.708 µM | [7] 0.562 µM | [9] 9.53 µM
inactive: [8] | [10]

COc1ccc2c(c1OC)C(=O)OC2[C@H]1c2c(cc3c(c2OC)OCO3)CCN1C (some centres not stated)
inactive: all assays above

COc1cccc2c1C(=O)c1c(O)c3c(c(O)c1C2=O)C[C@@](O)(C(=O)CO)C[C@@H]3O[C@H]1C[C@H](N)[C@H](OC2CCCCO2)[C@H](C)O1 (some centres not stated)
active: [1] 3.55 µM | [2] 2.51 µM | [3] 11.2 µM | [4] 3.98 µM | [5] 8.91 µM | [7] 8.91 µM | [8] 8.49 µM | [9] 9.53 µM | [10] 9.53 µM
